1 sequence from PMC7862700, “An all-to-all approach to the identification of sequence-specific readers for epigenetic DNA modifications on cytosine” can be followed below.

Holding throughout (assay): DAPPL (digital affinity profiling via proximity ligation, sequencing); 10 mM Tris-HCl pH 7.5, 50 mM NaCl, 1 mM DTT, 4% glycerol, room temperature, 30 min; GST-TFs on glutathione beads, 16-mer random dsDNA library, 0.1% formaldehyde crosslink after washing; high values mean tight binding
In one assay the target is T1, FLI1 (Homo sapiens, UniProt Q01543 1-452).
T1 sequence: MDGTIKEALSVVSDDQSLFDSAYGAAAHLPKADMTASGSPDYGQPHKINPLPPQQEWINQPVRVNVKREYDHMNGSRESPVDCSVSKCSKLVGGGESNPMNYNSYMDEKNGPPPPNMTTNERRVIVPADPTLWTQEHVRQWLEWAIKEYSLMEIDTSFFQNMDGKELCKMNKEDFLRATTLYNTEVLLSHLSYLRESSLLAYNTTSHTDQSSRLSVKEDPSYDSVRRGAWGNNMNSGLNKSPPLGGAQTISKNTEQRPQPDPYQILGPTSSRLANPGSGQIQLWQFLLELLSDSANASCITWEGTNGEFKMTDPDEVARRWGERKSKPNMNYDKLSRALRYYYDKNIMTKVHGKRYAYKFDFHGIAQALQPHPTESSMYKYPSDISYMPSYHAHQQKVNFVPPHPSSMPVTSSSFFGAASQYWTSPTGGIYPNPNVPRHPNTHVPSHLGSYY
Conditions: protein: recombinant; tags: N-terminal GST; dsDNA, one strand shown. In a few lines:
(§1)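 In yeast, human transcription factors were expressed with a GST fusion, then pulled down on glutathione beads and given DNA barcodes. Pooled with a tag-only sample, they were exposed to 200 nmole of a 16-mer random double-stranded DNA library (Tris/NaCl/DTT/glycerol buffer, room temperature, 30 min), washed, crosslinked with 0.1% formaldehyde, proximity-ligated using BsaI/T4 ligase for 1 h at 37 °C, PCR-amplified and read on an Illumina NextSeq500. Each hexamer's frequency of reads for a factor, divided by the matching frequency for the tag-only sample, gives the binding signal.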

The target of a further assay is T2, ELK1 (Homo sapiens, UniProt P19419 1-428).
T2 sequence: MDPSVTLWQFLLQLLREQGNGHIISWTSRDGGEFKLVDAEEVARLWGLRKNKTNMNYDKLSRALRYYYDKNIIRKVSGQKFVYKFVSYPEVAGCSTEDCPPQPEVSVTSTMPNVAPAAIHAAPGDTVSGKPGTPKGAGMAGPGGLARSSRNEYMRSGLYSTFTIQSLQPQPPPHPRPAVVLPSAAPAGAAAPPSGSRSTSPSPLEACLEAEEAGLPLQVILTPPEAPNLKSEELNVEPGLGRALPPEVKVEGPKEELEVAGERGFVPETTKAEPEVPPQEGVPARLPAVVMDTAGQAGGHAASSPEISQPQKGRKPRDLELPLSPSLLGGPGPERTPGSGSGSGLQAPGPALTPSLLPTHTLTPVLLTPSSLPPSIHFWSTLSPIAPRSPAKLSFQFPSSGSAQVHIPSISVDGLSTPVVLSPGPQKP
The note with it: protein: recombinant; tags: N-terminal GST; dsDNA, one strand shown. In a few lines:
as §1

The target in another assay is T3, GABPA (Homo sapiens, UniProt Q06546 1-454).
T3 sequence: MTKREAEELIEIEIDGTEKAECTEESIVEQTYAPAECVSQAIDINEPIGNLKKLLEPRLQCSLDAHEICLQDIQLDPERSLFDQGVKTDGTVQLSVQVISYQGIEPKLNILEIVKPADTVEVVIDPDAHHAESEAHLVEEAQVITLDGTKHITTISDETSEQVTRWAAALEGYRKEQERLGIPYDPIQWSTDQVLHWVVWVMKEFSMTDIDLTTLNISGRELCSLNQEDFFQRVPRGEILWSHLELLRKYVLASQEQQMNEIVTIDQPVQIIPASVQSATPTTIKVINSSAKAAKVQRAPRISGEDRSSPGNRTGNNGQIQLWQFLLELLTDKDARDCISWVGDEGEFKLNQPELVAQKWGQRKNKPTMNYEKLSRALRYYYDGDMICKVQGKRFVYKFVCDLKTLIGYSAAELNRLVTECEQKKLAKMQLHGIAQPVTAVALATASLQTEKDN
Conditions: protein: recombinant; tags: N-terminal GST; dsDNA, one strand shown. In a few lines:
as §1

The target in the next assay is T4, ERG (Homo sapiens, UniProt P11308 1-479).
T4 sequence: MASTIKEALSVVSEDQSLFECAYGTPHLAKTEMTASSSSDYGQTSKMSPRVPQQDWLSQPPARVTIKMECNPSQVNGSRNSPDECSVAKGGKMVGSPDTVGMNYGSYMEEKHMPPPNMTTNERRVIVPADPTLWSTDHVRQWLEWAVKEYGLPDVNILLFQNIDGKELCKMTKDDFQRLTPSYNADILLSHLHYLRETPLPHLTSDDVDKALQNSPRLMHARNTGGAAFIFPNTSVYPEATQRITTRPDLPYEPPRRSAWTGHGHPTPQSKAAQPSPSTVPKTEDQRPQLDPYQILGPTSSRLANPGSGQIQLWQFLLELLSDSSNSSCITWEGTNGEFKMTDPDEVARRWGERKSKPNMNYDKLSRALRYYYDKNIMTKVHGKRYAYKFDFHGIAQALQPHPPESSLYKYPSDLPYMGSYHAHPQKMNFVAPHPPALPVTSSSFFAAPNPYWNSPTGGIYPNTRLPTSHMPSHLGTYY
The note with it: protein: recombinant; tags: N-terminal GST; dsDNA, one strand shown. An outline of the steps:
as §1

The next assay deals with ELF1 (Homo sapiens, UniProt P32519 1-619). The note with it: protein: recombinant; tags: N-terminal GST; dsDNA, one strand shown. An outline of the steps: as §1
Chain of ELF1 (P32519 whole entry): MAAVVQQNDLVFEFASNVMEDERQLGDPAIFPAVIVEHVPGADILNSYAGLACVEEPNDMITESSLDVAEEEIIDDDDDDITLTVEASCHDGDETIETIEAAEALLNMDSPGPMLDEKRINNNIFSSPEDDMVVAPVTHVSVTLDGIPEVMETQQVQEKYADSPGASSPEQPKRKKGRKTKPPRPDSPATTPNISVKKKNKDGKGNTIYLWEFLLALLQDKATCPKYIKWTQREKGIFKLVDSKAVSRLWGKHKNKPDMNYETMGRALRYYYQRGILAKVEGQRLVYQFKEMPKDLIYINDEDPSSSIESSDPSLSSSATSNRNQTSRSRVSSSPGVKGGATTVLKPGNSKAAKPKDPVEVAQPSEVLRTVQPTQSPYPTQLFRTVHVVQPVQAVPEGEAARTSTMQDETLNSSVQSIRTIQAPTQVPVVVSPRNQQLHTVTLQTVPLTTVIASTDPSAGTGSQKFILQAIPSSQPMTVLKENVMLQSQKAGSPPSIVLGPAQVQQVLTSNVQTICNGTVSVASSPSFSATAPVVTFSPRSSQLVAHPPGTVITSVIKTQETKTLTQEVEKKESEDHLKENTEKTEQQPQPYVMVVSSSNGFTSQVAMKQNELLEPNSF
The target in a further assay is T5, EHF (Homo sapiens, UniProt Q9NZC4 1-300).
T5 sequence: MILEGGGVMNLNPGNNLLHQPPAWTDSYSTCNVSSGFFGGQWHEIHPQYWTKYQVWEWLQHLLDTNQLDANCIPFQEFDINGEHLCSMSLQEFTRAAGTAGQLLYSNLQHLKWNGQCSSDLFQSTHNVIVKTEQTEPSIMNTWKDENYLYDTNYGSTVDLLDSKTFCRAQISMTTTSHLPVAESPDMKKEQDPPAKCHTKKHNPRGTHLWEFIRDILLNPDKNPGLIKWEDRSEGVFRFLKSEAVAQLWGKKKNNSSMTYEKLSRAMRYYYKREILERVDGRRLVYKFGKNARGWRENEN
Conditions: protein: recombinant; tags: N-terminal GST; dsDNA, one strand shown. In a few lines:
as §1

The target in the next assay is SPI1 (Homo sapiens, UniProt P17947 1-270). The note with it: protein: recombinant; tags: N-terminal GST; dsDNA, one strand shown. In a few lines:
as §1

The target in a further assay is SPIB (Homo sapiens, UniProt Q01892 1-262). The note with it: protein: recombinant; tags: N-terminal GST; dsDNA, one strand shown. An outline of the steps: as §1
Chain of SPIB (Q01892 whole entry): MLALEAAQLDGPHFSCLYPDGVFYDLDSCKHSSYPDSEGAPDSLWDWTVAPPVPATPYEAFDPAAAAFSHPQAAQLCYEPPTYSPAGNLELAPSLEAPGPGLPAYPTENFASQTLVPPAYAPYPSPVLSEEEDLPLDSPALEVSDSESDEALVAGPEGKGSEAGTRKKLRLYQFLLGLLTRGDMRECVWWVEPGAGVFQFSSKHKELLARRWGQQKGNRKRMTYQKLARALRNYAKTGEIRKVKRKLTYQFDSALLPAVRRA
Another assay concerns the target T6, ELK3 (Homo sapiens, UniProt P41970 1-407).
T6 sequence: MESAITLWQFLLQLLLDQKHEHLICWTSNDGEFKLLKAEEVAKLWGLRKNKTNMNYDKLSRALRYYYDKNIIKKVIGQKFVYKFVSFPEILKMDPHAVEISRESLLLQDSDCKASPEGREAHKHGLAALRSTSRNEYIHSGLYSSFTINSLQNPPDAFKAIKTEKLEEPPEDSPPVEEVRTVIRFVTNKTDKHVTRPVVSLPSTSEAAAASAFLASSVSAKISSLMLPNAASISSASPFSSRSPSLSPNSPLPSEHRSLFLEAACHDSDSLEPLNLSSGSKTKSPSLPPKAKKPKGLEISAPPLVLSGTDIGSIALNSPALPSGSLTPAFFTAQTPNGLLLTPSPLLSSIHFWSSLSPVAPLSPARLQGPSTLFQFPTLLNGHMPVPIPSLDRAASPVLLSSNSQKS
The note with it: protein: recombinant; tags: N-terminal GST; dsDNA, one strand shown. An outline of the steps: as §1

For another assay, the target named is T7, FEV (Homo sapiens, UniProt Q99581 1-238).
T7 sequence: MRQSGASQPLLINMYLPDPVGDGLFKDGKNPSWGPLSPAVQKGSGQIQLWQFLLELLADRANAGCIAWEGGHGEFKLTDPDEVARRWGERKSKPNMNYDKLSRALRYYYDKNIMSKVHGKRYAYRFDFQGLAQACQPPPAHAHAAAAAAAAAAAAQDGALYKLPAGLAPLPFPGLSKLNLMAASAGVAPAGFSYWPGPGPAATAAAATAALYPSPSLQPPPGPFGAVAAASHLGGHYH
Conditions: protein: recombinant; tags: N-terminal GST; dsDNA, one strand shown. An outline of the steps: as §1

In the next assay the target is ETV5 (Homo sapiens, UniProt P41161 1-510). Conditions: protein: recombinant; tags: N-terminal GST; dsDNA, one strand shown. In a few lines: as §1
Chain of ETV5 (P41161 whole entry): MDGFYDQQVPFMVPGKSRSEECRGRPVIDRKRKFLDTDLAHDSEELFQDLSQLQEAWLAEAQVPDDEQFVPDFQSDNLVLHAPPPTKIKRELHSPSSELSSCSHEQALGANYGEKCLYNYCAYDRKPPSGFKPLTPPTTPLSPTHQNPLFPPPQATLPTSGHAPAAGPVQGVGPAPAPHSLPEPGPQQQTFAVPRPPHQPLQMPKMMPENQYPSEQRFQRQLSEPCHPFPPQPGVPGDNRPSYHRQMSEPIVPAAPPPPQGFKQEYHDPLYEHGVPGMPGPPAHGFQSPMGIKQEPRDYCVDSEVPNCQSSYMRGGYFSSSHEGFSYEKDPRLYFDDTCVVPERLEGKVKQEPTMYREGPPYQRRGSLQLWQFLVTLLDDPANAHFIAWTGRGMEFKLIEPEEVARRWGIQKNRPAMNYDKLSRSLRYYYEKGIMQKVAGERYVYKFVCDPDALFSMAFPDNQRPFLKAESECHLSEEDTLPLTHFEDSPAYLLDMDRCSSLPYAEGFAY
The next assay concerns the target HSF1 (Homo sapiens, UniProt Q00613 1-529). The note with it: protein: recombinant; tags: N-terminal GST; chain copies: 3; dsDNA, one strand shown. In a few lines:
as §1

For a further assay, the target named is T8, SPIC (Homo sapiens, UniProt Q8N5J4 1-248).
T8 sequence: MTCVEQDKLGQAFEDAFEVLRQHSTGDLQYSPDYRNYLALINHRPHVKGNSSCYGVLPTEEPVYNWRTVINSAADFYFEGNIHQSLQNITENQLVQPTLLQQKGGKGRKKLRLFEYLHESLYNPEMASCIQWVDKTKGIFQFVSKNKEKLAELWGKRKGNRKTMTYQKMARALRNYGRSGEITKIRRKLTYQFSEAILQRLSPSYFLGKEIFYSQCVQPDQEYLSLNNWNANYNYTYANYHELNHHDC
The note with it: protein: recombinant; tags: N-terminal GST; dsDNA, one strand shown. In a few lines:
as §1

Another assay has as its target ELF4 (Homo sapiens, UniProt Q99607 1-663). Conditions: protein: recombinant; tags: N-terminal GST; dsDNA, one strand shown. In a few lines:
as §1

A further assay concerns the target T9, ELK4 (Homo sapiens, UniProt P28324-2 1-405).
T9 sequence: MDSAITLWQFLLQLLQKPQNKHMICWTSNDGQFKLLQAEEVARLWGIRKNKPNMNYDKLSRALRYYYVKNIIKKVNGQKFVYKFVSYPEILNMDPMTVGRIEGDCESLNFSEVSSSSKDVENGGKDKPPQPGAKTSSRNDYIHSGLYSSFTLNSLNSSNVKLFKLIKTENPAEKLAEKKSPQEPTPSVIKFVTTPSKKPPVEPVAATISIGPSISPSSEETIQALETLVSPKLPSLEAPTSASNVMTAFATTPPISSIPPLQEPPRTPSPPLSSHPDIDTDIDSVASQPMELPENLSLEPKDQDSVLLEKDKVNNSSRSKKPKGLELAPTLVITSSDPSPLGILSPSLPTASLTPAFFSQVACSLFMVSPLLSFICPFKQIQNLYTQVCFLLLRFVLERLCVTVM
Conditions: protein: recombinant; tags: N-terminal GST; dsDNA, one strand shown. An outline of the steps: as §1

For a further assay, the target named is T10, ETV2 (Homo sapiens, UniProt O00321 1-342).
T10 sequence: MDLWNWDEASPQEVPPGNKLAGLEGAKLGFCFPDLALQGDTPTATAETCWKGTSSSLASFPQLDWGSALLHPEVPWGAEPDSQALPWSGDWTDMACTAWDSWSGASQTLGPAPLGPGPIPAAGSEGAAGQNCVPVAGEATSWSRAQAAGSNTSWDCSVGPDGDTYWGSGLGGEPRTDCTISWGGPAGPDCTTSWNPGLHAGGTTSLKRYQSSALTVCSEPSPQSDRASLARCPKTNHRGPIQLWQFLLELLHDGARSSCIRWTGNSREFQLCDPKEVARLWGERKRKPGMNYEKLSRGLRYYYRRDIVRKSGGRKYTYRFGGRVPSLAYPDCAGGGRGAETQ
The note with it: protein: recombinant; tags: N-terminal GST; dsDNA, one strand shown. In a few lines:
as §1

The target in the next assay is T11, ELF3 (Homo sapiens, UniProt P78545 1-371).
T11 sequence: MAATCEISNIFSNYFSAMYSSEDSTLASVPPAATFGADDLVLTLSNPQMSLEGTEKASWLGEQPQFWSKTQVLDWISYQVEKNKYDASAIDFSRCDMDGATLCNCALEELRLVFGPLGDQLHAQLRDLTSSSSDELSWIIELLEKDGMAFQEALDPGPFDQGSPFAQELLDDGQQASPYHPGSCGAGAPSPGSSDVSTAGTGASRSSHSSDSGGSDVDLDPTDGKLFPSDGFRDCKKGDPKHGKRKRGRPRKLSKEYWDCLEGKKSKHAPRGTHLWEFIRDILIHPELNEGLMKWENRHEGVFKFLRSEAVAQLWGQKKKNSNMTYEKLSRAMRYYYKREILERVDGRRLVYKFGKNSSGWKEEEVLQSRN
Conditions: protein: recombinant; tags: N-terminal GST; dsDNA, one strand shown. In a few lines: as §1

In the next assay the target is CRX (Homo sapiens, UniProt O43186 1-299). Conditions: protein: recombinant; tags: N-terminal GST; dsDNA, one strand shown. In a few lines:
as §1

The target of the next assay is ETV1 (Homo sapiens, UniProt P50549 1-477). The note with it: protein: recombinant; tags: N-terminal GST; dsDNA, one strand shown. In a few lines:
as §1

Chain of CRX (O43186 whole entry): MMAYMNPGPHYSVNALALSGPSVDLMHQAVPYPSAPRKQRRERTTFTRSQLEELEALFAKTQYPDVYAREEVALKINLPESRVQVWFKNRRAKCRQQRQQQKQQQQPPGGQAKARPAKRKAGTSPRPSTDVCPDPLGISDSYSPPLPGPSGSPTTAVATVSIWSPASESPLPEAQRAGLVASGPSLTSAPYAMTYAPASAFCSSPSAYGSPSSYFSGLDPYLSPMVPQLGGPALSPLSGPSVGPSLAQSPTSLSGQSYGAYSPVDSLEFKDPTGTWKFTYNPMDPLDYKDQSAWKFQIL
Chain of ELF4 (Q99607 whole entry): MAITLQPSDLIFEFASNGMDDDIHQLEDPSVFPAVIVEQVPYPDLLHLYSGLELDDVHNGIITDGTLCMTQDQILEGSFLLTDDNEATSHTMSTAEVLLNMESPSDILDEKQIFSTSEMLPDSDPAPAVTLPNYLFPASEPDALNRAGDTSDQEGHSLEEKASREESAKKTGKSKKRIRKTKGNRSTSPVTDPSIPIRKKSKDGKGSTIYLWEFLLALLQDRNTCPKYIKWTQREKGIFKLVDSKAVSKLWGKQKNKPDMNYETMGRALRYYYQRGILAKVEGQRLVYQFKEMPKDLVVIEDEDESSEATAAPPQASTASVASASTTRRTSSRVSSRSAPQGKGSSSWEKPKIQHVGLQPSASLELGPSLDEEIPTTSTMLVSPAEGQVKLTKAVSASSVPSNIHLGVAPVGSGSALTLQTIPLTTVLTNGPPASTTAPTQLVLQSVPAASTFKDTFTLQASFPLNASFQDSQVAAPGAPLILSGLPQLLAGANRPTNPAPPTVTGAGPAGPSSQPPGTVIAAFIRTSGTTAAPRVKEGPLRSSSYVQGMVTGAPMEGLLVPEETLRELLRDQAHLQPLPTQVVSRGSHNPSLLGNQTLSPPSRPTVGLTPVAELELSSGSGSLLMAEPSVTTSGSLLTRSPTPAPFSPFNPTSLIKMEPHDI
Chain of HSF1 (Q00613 whole entry): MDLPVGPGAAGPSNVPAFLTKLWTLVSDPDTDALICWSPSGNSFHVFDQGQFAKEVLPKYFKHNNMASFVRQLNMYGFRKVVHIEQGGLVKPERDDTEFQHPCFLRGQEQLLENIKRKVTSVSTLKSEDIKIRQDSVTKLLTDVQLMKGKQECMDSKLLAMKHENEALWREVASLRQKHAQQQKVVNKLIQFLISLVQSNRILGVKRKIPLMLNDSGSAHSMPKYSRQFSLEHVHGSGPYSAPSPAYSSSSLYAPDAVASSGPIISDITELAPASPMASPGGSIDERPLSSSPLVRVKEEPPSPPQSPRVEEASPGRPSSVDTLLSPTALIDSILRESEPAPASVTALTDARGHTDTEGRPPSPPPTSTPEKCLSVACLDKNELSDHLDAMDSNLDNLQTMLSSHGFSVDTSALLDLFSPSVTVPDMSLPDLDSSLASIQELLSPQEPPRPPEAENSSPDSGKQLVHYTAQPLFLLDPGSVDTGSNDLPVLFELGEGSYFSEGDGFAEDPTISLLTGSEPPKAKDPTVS
Chain of ETV1 (P50549 whole entry): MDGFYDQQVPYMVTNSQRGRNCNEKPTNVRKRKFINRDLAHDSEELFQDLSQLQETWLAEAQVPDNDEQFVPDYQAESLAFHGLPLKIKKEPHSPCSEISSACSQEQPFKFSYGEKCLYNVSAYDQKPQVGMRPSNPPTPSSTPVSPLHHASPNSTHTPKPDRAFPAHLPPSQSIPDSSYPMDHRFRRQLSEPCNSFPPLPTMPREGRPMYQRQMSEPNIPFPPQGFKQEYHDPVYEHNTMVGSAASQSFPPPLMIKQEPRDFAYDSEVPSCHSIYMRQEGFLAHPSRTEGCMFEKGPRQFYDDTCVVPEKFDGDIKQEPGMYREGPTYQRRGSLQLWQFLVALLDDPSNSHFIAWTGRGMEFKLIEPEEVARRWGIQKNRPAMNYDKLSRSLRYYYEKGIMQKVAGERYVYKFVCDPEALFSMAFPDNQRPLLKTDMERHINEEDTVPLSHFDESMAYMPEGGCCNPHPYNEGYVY

As for CAGGAT, the binding signal with FLI1 was 1.23 fold enrichment (6-mer frequency, TF over GST control); with ELK1 it was 1.16 fold enrichment (6-mer frequency, TF over GST control); with GABPA it was 1.13 fold enrichment (6-mer frequency, TF over GST control); with ERG, 1.2 fold enrichment (6-mer frequency, TF over GST control); with ELF1 it was 1.14 fold enrichment (6-mer frequency, TF over GST control); in the assay with EHF, 1.19 fold enrichment (6-mer frequency, TF over GST control). For the same sequence, the binding signal with SPI1 is 1.1 fold enrichment (6-mer frequency, TF over GST control); in the assay with SPIB it was 1.29 fold enrichment (6-mer frequency, TF over GST control); with ELK3 it was 1.04 fold enrichment (6-mer frequency, TF over GST control); with FEV it was 1.27 fold enrichment (6-mer frequency, TF over GST control); with ETV5, 1.19 fold enrichment (6-mer frequency, TF over GST control); in the assay with HSF1, 1.08 fold enrichment (6-mer frequency, TF over GST control). Also, the binding signal was 1.04 fold enrichment (6-mer frequency, TF over GST control) in the assay with SPIC; 1.11 fold enrichment (6-mer frequency, TF over GST control) in the assay with ELF4; 1.23 fold enrichment (6-mer frequency, TF over GST control) in the assay with ELK4; 1.15 fold enrichment (6-mer frequency, TF over GST control) with ETV2; 1.12 fold enrichment (6-mer frequency, TF over GST control) in the assay with ELF3; 1.35 fold enrichment (6-mer frequency, TF over GST control) with CRX. Further, in the assay with ETV1, the binding signal is 1.34 fold enrichment (6-mer frequency, TF over GST control).
